# Experimental data taken from PubChem BioAssay AID1259336 (Sattelle Laboratory, UCL Respiratory, Division of Medicine, …, 2017).
# Unmarked numbers belong to inactive results. The source made the active and inactive calls. Cut-off read from the data, not from the text of the source: active = log2 fold change growth below about -1.8; inactive = the rest.
# Test: C. elegans growth inhibition, whole organism, log2 fold change (AID 1259336);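 note: growth scored by imaging after five days at 20 °C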
# Conditions: anthelmintic screen, stronger effect = lower value
row,SMILES,log2 fold change growth
1,CNC(=O)c1nn(C)c2c1C(C)(C)Cc1cnc(Nc3ccc(N4CCN(C)CC4)cc3)nc1-2,0.103
2,c1ccc(-c2cc(N3CCCCC3)c3ccccc3n2)nc1,-1.36
3,Clc1cccc(CO[C@H]2CCc3ccccc3[C@@H]2n2ccnn2)c1,0.571
4,COc1cccc(OCC(=O)c2ccc(Br)cc2)c1,-0.945
5,C[C@@H](c1cc(Cl)cc(Cl)c1)N(C)c1ncc2c(N)nc(N)nc2n1,-0.371
6,Cn1c(=O)c2c(S(C)(=O)=O)snc2n(C)c1=O,0.155
7,COC(=O)Nc1nc2ccc(C(=O)c3ccccc3)cc2[nH]1,-6.04 (active)
8,O=C(Nc1cnc2ccccc2c1)c1cccc(-n2cnnn2)c1,0.489
9,O=C(CCC1CCCCC1)Nc1cccc(-c2nnc(-c3ccco3)o2)c1,0.147
10,CCCn1c(CNc2ccccc2O)nc2ccccc21,0.228
11,CCOc1ccc(-c2nc(CNCCc3ccc(F)cc3)cs2)cc1,0.153
12,Cc1cc(Nc2ccncc2)n2nc(C)c(-c3ccccc3Cl)c2n1,-0.496
13,COc1ccccc1CNC(=O)c1cc(C2CC2)nc2c1cnn2C(C)C,-0.297
14,Cc1ncc(-c2ccnc(Nc3ccc(S(C)(=O)=O)cc3)n2)n1C(C)C,0.268
15,Cn1ncc2c(N3CCOCC3)nc(NCCc3c[nH]c4ccccc34)nc21,0.0196
16,CC(=O)NC[C@H]1CN(c2ccc(-c3ccc(CO)cc3)c(F)c2)C(=O)O1,0.592
